# Counter-ions that a name gives are not always drawn. ± gives the standard deviation.
# Key:
# Jurkat [1] = experiment: mean cell size (FSC-A) relative to DMSO control (fraction of control); higher = larger cells; details: 48 h
# Procedure, shortened: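 Jurkat cells seeded at 600 cells/µl were incubated 1 h, then exposed for 48h to the Enzo Screen-Well FDA Approved Drug Library v2.0 at 25µM in 0.9% (v/v) final DMSO. Drugs that cut counts below 20% of controls were diluted 10-fold and retested, down to 25nM. Cell count and mean cell size (forward scatter area) were read on an Accuri C6 flow cytometer, relative to solvent-only controls. Plates held 6-12 controls; values are means of 3 biological replicates.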
# Jurkat [2] = experiment: cell count relative to DMSO control (fraction of control); higher = more cells (less growth inhibition); details: 48 h
SMILES,mean cell size (Jurkat [1]),cell count (Jurkat [2])
NCC(CC(=O)O)c1ccc(Cl)cc1 (configuration not stated) [Baclofen] (concentration: 25 µM),0.985 ± 0.044,0.555 ± 0.08
C=C1C[C@@H]2[C@H](CC[C@]3(C)C(=O)CC[C@@H]23)[C@@]2(C)C=CC(=O)C=C12 [Exemestane] (concentration: 25 µM),0.914 ± 0.029,0.422 ± 0.12
N[C@@H]1C[C@H]1c1ccccc1.N[C@H]1C[C@@H]1c1ccccc1 [Tranylcypromine Hemisulfate] (concentration: 25 µM),0.926 ± 0.0078,0.931 ± 0.063
COc1cc([C@@H]2c3cc4c(cc3[C@H](O)[C@H]3COC(=O)[C@H]23)OCO4)cc(OC)c1OC [Podofilox] (concentration: 25 nM),0.863 ± 0.026,0.0355 ± 0.018
CCN(C(C)=O)c1cccc(-c2ccnc3c(C#N)cnn23)c1 [Zaleplon] (concentration: 25 µM),1 ± 0.059,0.664 ± 0.14
C#CCN(C)[C@H](C)Cc1ccccc1 [Selegiline·HCl] (concentration: 25 µM),0.9392 ± 0.0074,0.711 ± 0.098
O=C1Nc2ccc(Cl)cc2C(c2ccccc2Cl)=NC1O (configuration not stated) [Lorazepam] (concentration: 25 µM),0.927 ± 0.03,0.912 ± 0.056
CC[C@@H](C(N)=O)N1CCCC1=O [Levetiracetam] (concentration: 25 µM),0.968 ± 0.018,0.603 ± 0.1
O=C(O[C@H]1C[C@H]2CC[C@@H](C1)[N+]21CCCC1)C(O)(c1ccccc1)c1ccccc1 [Trospium Chloride] (concentration: 25 µM),1.07 ± 0.049,0.982 ± 0.079
CN(C)C(=O)Oc1ccc[n+](C)c1 [Pyridostigmine Bromide] (concentration: 25 µM),0.986 ± 0.027,0.651 ± 0.11
CCCCCCC(=O)O[C@H]1CC[C@H]2[C@@H]3CCC4=CC(=O)CC[C@]4(C)[C@H]3CC[C@]12C [Testosterone Enanthate] (concentration: 25 µM),0.954 ± 0.047,0.703 ± 0.12
Cc1nnc2n1-c1ccc(Cl)cc1C(c1ccccc1Cl)=NC2 [Triazolam] (concentration: 25 µM),0.935 ± 0.05,0.992 ± 0.11
Cn1c(CCCC(=O)O)nc2cc(N(CCCl)CCCl)ccc21 [Bendamustine·HCl] (concentration: 25 µM),1.26 ± 0.022,0.2666 ± 0.00052
O=C1CN=C(c2ccccc2Cl)c2cc([N+](=O)[O-])ccc2N1 [Clonazepam] (concentration: 25 µM),1.02 ± 0.06,0.659 ± 0.12
Oc1ccc2c(c1)[C@@]13CCCC[C@@]1(O)[C@@H](C2)N(CC1CCC1)CC3 [Butorphanol-(+)-Tartrate (Schedule Iv)] (concentration: 25 µM),0.952 ± 0.049,0.586 ± 0.075
Cc1c(N)nc(C(CC(N)=O)NCC(N)C(N)=O)nc1C(=O)NC(C(=O)NC(C)C(O)C(C)C(=O)NC(C(=O)NCCc1nc(-c2nc(C(=O)NCCC[S+](C)C)cs2)cs1)C(C)O)C(O[C@@H]1O[C@@H](CO)[C@@H](O)[C@H](O)[C@@H]1O[C@H]1O[C@H](CO)[C@@H](O)[C@H](OC(N)=O)[C@@H]1O)c1cnc[nH]1 (some centres not stated) [Bleomycin Sulfate] (concentration: 2.5 µM),1.33 ± 0.048,0.297 ± 0.043
